High-throughput results (PubChem)
In the library only some 3.3% were active in any assay of this set; here they are far more common.
FAK inh = blocks human focal adhesion kinase activity. biochemical FAK kinase activity assay. Q05397. 0.84% of 97,000 active. inhibition, %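 (tested at 7 µM)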; in the data active = inhibition above about 19%
ERa coact inh = blocks coactivator binding to human estrogen receptor alpha. inhibition, % at 25.6 µM. TR-FRET ER-alpha LBD / SRC-1 peptide, estradiol-bound. P03372. 1.7% of 86,000 active; in the data active = inhibition above about 50%
ERb SRC1 inh = ER-beta (human) coactivator binding inhibition | TR-FRET ER-beta LBD / SRC1-Cy5 peptide binding; receptor agonist-loaded with 1 µM estradiol | inhibition, % at 25.6 µM | 1.3% of 86,000 active | AID 633;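 active = compounds whose percent inhibition of the receptor-coactivator binding signal exceeds about 50% in the single-dose screen, limit read from the data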
Target sequence (Q92731 whole entry, looked up, the tested form may be a part): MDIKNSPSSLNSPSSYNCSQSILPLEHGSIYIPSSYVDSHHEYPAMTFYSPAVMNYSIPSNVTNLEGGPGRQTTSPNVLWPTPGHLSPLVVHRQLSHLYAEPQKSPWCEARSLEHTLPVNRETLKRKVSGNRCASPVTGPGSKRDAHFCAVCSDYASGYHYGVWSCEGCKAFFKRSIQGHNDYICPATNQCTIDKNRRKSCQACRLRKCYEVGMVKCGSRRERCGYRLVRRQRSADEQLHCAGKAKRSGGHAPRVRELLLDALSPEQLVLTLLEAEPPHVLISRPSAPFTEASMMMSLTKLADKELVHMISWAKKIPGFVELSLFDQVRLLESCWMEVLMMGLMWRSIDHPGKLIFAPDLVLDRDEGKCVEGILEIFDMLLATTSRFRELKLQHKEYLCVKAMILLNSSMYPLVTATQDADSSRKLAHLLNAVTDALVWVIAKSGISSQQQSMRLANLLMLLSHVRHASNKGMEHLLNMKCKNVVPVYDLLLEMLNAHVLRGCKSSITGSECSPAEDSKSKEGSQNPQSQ
ERa coact pot = enhances coactivator binding to human estrogen receptor alpha; 1.3% of 86,000 active; P03372; TR-FRET ERalpha-LBD/SRC-Cy5 coactivator binding, 2 h; 100 = basal binding, no effect; coactivator binding (% of control), % at 25.6 µM; in the data active = activity above about 200%;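 note: binding measured in presence of low estradiol as agonist stimulus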
Smad3 FoxH1 inh = inhibitors of human Smad3 transcription factor binding | AID 630 | TR-FRET Smad3/Dy647-FoxH1 peptide binding, europium anti-His | inhibition, % at 25 µM | 0.29% of 88,000 active;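 active = compounds that reduce the energy-transfer binding signal between the protein and its labelled peptide by more than half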
Numbers stand for hits; . = inactive; / = not tested or not shown; [ ] = remark or other dose.

SMILES	FAK inh	ERa coact inh	ERb SRC1 inh	ERa coact pot	Smad3 FoxH1 inh
O=C(O)c1cc2ccccc2c(S(=O)(=O)O)c1O	/	/	/	/	.
CN(Cc1ccccc1)S(=O)(=O)c1ccc(S(=O)(=O)N2CCN(CCC#N)CC2)cc1	.	.	.	.	.
COc1cc(NCC[C@@H]2CCCCN2)c2ncccc2c1	/	/	/	/	.
O=Cc1cn(-c2ccccc2)nc1-c1cc2c(ccc3ccccc32)oc1=O	.	52	.	230[fluorescence artefact?]	.
CSc1nc(N)nc(SCC(=O)C23CC4CC(CC(C4)C2)C3)c1C#N	.	/	/	/	/
CN(C)CCCCN1CCc2c(n(C)c3ccccc23)C1=O	/	/	/	/	.
CSc1ncc2c(n1)-c1cc(C)ccc1SC2	.	97	.	.	.
O=C(Nc1ccc(Cl)cn1)c1cc2ccccc2o1	.	.	.	.	.
CC/C(=N/Nc1ccccc1)c1cnnc(-c2ccccc2)n1	.	82.3[fluorescence artefact?]	60.3	.	.
CCOc1ccccc1C(=O)Nc1ccc2nc(N3CCN(c4ncccn4)CC3)cc(C)c2c1	.	73.3	.	303.4[fluorescence artefact?]	.
CC(C)NCC[C@@H](O)c1cc2ccccc2o1	/	/	/	/	.
O=C(O)c1ccc(C(=O)c2ccccc2)c(C(=O)O)c1	/	/	/	/	.
Cc1cccc(-n2nnc(C(=O)Nc3ccc(F)cc3)c2N)c1	.	63[fluorescence artefact?]	.	.	.
C1=C(c2ccc(-c3ccccc3)cc2)Nc2ncnn2C1c1ccco1 (stereo not given)	.	69[fluorescence artefact?]	.	.	.
O=C/C(=C\Nc1ccc(Cl)cn1)c1nc2cc(Cl)ccc2o1	.	88[fluorescence artefact?]	56[fluorescence artefact?]	.	.
COc1ccccc1-c1cc(C(=O)NC(C)C)no1	.	.	.	.	.
O=C(CSc1nc(C2CC2)nc2ccccc12)N1c2ccccc2Sc2ccc(C(F)(F)F)cc21	.	/	/	/	/
CCOC(=O)c1c(C)[nH]c(C)c1C(=O)COc1ccc(NC(=O)c2ccco2)cc1	.	.	54[fluorescence artefact?]	.	.
O=C(O)c1ccncc1.O=C(O)c1ccncc1.[NH2-].[NH2-].[Pt]	/	/	/	/	.
O=[N+]([O-])c1cccc(/C=N/NC2=CS(=O)(=O)C=C2)c1	/	/	/	/	.
CCOc1ccc(OCC)c(NC(=O)c2[nH]c(C)c(C(C)=O)c2C)c1	.	54[fluorescence artefact?]	.	249[fluorescence artefact?]	.
COc1cccc(-c2cc(C(=O)Nc3cc(C)nn3-c3ccccc3)no2)c1	.	.	.	455	.
Clc1ccc2c(N3CCC(CCC4CCN(c5ncnc6cc(Cl)ccc56)CC4)CC3)ncnc2c1	/	/	/	/	.
N[C@@H](Cc1c[nH]c2ccc([N+](=O)[O-])cc12)C(=O)O	/	/	/	/	.
COc1ccc(CNc2oc(COc3ccccc3Cl)nc2C#N)cc1	.	.	.	227.9[fluorescence artefact?]	.
SMILES	FAK inh	ERa coact inh	ERb SRC1 inh	ERa coact pot	Smad3 FoxH1 inh
N/C(=N\c1nc2ccccc2o1)NC(=O)c1ccccc1F	.	.	.	.	.
O=C(O)c1ccc(SSc2ccc(C(=O)O)cn2)nc1	/	/	/	/	.
CCCCSc1nc2c(cnn2-c2ccc(C)c(C)c2)c(=O)[nH]1	.	.	.	.	.
Nn1c(COc2ccccc2)nnc1SCC(=O)O	.	.	.	251.7[fluorescence artefact?]	.
CCN1CCc2nc(NC(=O)CC(c3ccccc3)c3ccccc3)sc2C1	.	.	.	282[fluorescence artefact?]	.
O=C(O)c1cc(=O)[nH]c(SCc2ccccc2)n1	/	/	/	/	.
COCCCn1c2nc3ccccc3nc2c2c(=O)n(Cc3ccc(Cl)cc3)cnc21	.	56[fluorescence artefact?]	.	.	.
O=NN(Cc1ccc(Cl)cc1)[C@@H](C(=O)O)c1ccccc1	/	/	/	/	.
O=C(O)CSc1ccc([N+](=O)[O-])cc1[N+](=O)[O-]	/	/	/	/	.
Cc1nc(C)c(C(=O)Nc2nc3c(C)cccc3s2)o1	.	91.6[fluorescence artefact?]	90.7[fluorescence artefact?]	.	.
COc1cccc(Cn2nnc(C(=O)Nc3ccc(C)cc3)c2N)c1	.	.	.	246[fluorescence artefact?]	.
COc1ccc(-c2nc(SCC(=O)Nc3cc(C)on3)n[nH]2)cc1	.	/	/	/	/
COCCCn1c2nc3ccccc3nc2c2c(=O)n(Cc3cccs3)cnc21	.	.	.	.	.
O=C(NCc1ccc2c(c1)OCO2)c1cc2ncc(Br)cn2n1	.	80[fluorescence artefact?]	78[fluorescence artefact?]	.	.
COc1nc2ccc(C)cc2cc1-c1noc(-c2cccnc2)n1	.	.	.	240.9[fluorescence artefact?]	.
CC1=C(CC(=O)c2ccccc2)C(=O)c2ccccc2C1=O	.	/	/	/	/
O=C(Nc1ccc(Cl)c(Cl)c1)N1CC=CCC1	/	.	.	.	.
COc1cc(NC(=O)CSc2nc3ccccc3c(=O)n2C)ccc1NC(=O)c1ccco1	.	63	.	.	.
O=C(O)c1cc(Nc2nc(N3CCOCC3)nc(N3CCOCC3)n2)ccc1Cl	.	.	.	.	.
Cc1cnc(C(=O)OCC(=O)c2csc(N3CCCCC3)n2)cn1	.	54.1[fluorescence artefact?]	57.1	.	.
Cc1ccc(Cl)cc1NC(=O)COC(=O)C1CCCC1	/	.	.	.	.
c1ccc2nc(N3CCOCC3)cnc2c1	.	.	.	.	.
Cc1cccc(-n2cnc(C(=O)N/N=C\c3ccc(Br)cc3)c2)n1	.	.	.	515[fluorescence artefact?]	.
O=C(CSc1nc2c(cnn2-c2ccccc2)c(=O)[nH]1)c1ccc(Cl)cc1	.	.	.	329	.
Cc1ccc(C)c(/C(O)=C2/C(=O)C(=O)N(CCN3CCOCC3)C2c2ccco2)c1 (stereo not given)	.	.	51	.	.
SMILES	FAK inh	ERa coact inh	ERb SRC1 inh	ERa coact pot	Smad3 FoxH1 inh
Cn1c(SCC(=O)Nc2nc3ccccc3s2)nnc1-c1ccccc1	.	.	.	.	.
CCC(=O)Oc1ccc(C(CC)C(CC)c2ccc(OC(=O)CC)cc2)cc1 (stereo not given)	/	.	.	577	.
CCOC(=O)/C(=N\Nc1ccccc1)c1csc(Nc2ccc(C)cc2)n1	.	.	.	.	.
CCOC(=O)Nc1ccc(OC)cc1S(=O)(=O)N1CCCCC1	.	73.7[fluorescence artefact?]	74.3[fluorescence artefact?]	.	.
CCNC(=O)C1CC(=O)N(CC)C(=Nc2cc(Cl)c(O)c(Cl)c2)S1 (stereo not given)	.	.	.	.	.
O=C(CSc1nnc(-c2cccs2)n1-c1cccc(Cl)c1)c1cccc2c1OCCO2	.	.	.	258.6	.
Cc1cccc(-n2nnnc2SCC(=O)c2cc(C)n(CC3CCCO3)c2C)c1 (stereo not given)	/	.	.	.	.
Nc1nc(Nc2cccc3ccccc23)nc(C2CCCC2=O)n1 (stereo not given)	/	.	.	260.6[fluorescence artefact?]	.
O=C(O)C1CCCCC1C(=O)NCCc1c[nH]c2ccccc12 (stereo not given)	.	.	.	.	.
CCN(CC)CCNC(=O)c1cc(Cl)c(N)cc1OC	/	.	56	.	.
CCC(=O)Nc1cccc(NC(=O)CSc2nnc(C3CC3)n2C)c1	.	.	.	204	.
COc1cccc(-c2cc(C(=O)NCc3ccc(Cl)cc3)no2)c1	.	69.6[fluorescence artefact?]	.	.	.
